Screening results deposited in PubChem BioAssay by several laboratories.
A selection: hits, their analogues and other compounds. The true share with any hit is near 3.2%.
NadD block = inhibitors of S. aureus NadD, primary screen, biochemical, colorimetric, uHTS; purified NadD enzyme, colorimetric absorbance read-out; 360,000 tested, 0.78% active; inhibition, % at 20 µM; in the data active means inhibition above about 26%
bovine MsrA act = bovine MsrA enzyme activators, primary screen, biochemical, absorbance, HTS | AID 602163, 2012 | activation, % at 10.6 µM | purified bovine MsrA, absorbance read-out | 360,000 tested, 0.3% active | Methionine sulfoxide reductase A (Bos taurus); in the data active means activation above about 7.5%;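 further: 0% = vehicle and 100% = reference activator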
rCAG RNA binder = binders of r(CAG) RNA repeats, primary screen, biochemical, fluorescence. r(CAG) RNA repeat, TO-PRO-1 dye displacement fluorescence. inhibition, % at 3 µM. 370,000 tested, 1.3% active;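 active means inhibition above the plate cutoff, the mean of all test compounds on that plate plus 3 SD, cut at about 35% in these data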;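 further: 0% = DMSO alone and 100% = 100 µM mitoxantrone as full dye displacement; higher means more dye released from RNA so lower well fluorescence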
DSG3 Ab inh = inhibitors of pemphigus antibody binding to DSG3, primary screen, biochemical, bead-based, flow cytometry, scFv-GFP; DSG3-coupled beads, scFv-anti-DSG3-GFP binding; active compounds read low; binding (percent of control), % at 10 µM; Desmoglein-3 (Homo sapiens), P32926; 310,000 tested, 0.48% active;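 active means binding more than 3 SD below its plate's average and above zero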;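 further: hits lower antibody fragment binding to DSG3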
MsrA inh = bovine MsrA enzyme inhibitors, primary screen, biochemical, absorbance, HTS; 360,000 tested, 0.75% active; Methionine sulfoxide reductase A (Bos taurus); AID 651718, 2012; purified bovine MsrA, absorbance read-out; inhibition, % at 15.5 µM;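 further: 0% = vehicle wells with enzyme and 100% = reference inhibitor wells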
DAGLB inhibitor = DAGLB lipase inhibitors, primary screen, biochemical, fluorescence, HTS; 340,000 tested, 0.059% active; HEK293T DAGLB membrane lysate, EnzChek fluorogenic substrate; inhibition, % at 5.17 µM; Diacylglycerol lipase-beta (Homo sapiens), Q8NCG7; in the data active means inhibition above about 34%;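 further: 0% = enzyme with vehicle and 100% = wells lacking enzyme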
Target sequence (Q8NCG7 whole entry, looked up): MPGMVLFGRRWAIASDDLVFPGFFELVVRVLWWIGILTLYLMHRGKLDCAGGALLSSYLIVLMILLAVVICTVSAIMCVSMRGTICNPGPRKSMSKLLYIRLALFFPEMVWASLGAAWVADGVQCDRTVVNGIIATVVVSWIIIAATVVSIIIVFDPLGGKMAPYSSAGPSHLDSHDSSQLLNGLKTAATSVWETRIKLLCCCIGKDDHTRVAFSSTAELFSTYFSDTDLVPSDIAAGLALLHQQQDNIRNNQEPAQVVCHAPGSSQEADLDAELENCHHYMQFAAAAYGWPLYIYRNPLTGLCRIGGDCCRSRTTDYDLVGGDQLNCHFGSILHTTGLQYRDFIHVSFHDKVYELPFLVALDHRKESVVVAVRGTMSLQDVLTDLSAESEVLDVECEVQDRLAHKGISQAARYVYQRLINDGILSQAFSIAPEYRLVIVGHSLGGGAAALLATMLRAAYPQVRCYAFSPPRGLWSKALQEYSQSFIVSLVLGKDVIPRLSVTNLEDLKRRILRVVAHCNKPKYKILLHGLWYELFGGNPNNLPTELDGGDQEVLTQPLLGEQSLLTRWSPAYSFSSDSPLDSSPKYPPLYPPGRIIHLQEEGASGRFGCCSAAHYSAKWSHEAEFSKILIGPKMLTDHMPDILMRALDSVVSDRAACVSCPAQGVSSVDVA
MsrA inh confirm = bovine MsrA inhibitors, retest, confirmation, biochemical, absorbance, HTS | 2,300 tested, 41% active | inhibition, % at 15.5 µM | shares compounds with MsrA inh | purified bovine MsrA, absorbance read-out;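 further: coupled to thioredoxin reductase with NADPH and selenocystamine and DMSO as substrate; 0% = vehicle only and 100% = full effect of reference inhibitor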
* hit, by the source's call. Unless noted, no stated cut-off is given here; in the data, active means inhibition above about 4.5%; inactive means the rest.

`CN1/C(=C/C(=O)C2CC2)C(C)(C)c2ccccc21` gave NadD block 0.4, bovine MsrA act -2.5, rCAG RNA binder -3.9, DSG3 Ab inh 102.3, MsrA inh 5.8*, DAGLB inhibitor -3.2 and MsrA inh confirm 5.1*.
`O=C(N/C(=C\c1ccc(Br)cc1)c1nc2ccccc2[nH]1)c1ccco1` gave NadD block -0.1, bovine MsrA act -14.4, rCAG RNA binder 6.0, DSG3 Ab inh 116.5, MsrA inh 6.5*, DAGLB inhibitor 0.2 and MsrA inh confirm 4.3.
`COc1ccc(/C=C(\CC(=O)O)c2nc3ccccc3o2)cc1` gave NadD block -0.1, bovine MsrA act -5.2, rCAG RNA binder 7.0, DSG3 Ab inh 98.6, MsrA inh 5.9*, DAGLB inhibitor 0.0 and MsrA inh confirm 4.1.
C[C@H]1CN([C@@H](C)CO)C(=O)c2cc(C#Cc3ccccn3)cnc2O[C@@H]1CN(C)Cc1ccccc1 was read as NadD block -9.7, bovine MsrA act -0.1, rCAG RNA binder 0.5, MsrA inh -1.5 and DAGLB inhibitor 1.4.
CC(Nc1nc2ccccc2n2cnnc12)c1ccccc1 (stereo unspecified) was read as NadD block 2.5, bovine MsrA act -8.5, rCAG RNA binder -4.4, DSG3 Ab inh 97.7, MsrA inh 12.0*, DAGLB inhibitor -1.3 and MsrA inh confirm 7.2*.
`N#C/C(=C\c1ccc(-c2cccc(C(F)(F)F)c2)o1)C(=O)Nn1cnnc1` gave NadD block 11.5, bovine MsrA act -7.1, rCAG RNA binder 27.9, DSG3 Ab inh 96.6, MsrA inh 4.8*, DAGLB inhibitor 2.8 and MsrA inh confirm 2.0.
`C/C(=C\c1ccccc1F)C1Nc2cccc3cccc(c23)N1` gave NadD block 21.2, bovine MsrA act -3.7, rCAG RNA binder 5.3, DSG3 Ab inh 94.8, MsrA inh -0.2 and DAGLB inhibitor 3.0.
`COc1ccc2c(c1)-c1c(sn(-c3ccccc3)c1=S)C(C)(C)N2` gave NadD block -0.1, bovine MsrA act -5.9, rCAG RNA binder 5.1, DSG3 Ab inh 107.1, MsrA inh 4.7*, DAGLB inhibitor 2.3 and MsrA inh confirm 0.7.
Screening COc1cc(/C=N/NC(=O)c2c(C)nnn2-c2nonc2N)ccc1O returned NadD block 1.6, bovine MsrA act -11.0, rCAG RNA binder 0.8, DSG3 Ab inh 83.8, MsrA inh 5.0*, DAGLB inhibitor 1.6 and MsrA inh confirm 3.6.
Screening COc1cc(/C=N/NC(=O)c2c(C)nc3ccc(Cl)cn23)cc(OC)c1OC returned NadD block 1.4, bovine MsrA act -3.6, rCAG RNA binder -6.0, DSG3 Ab inh 108.4, MsrA inh 2.9 and DAGLB inhibitor -1.1.
Screening COc1cccc(C2C(C(=O)c3ccco3)=C(O)C(=O)N2CCCN2CCOCC2)c1OC (stereo unspecified) returned NadD block -2.5, bovine MsrA act -6.1, rCAG RNA binder 4.7, DSG3 Ab inh 97.0, MsrA inh 4.7*, DAGLB inhibitor -0.8 and MsrA inh confirm -0.2.
N#CC(C#N)=Cc1c[nH]c(=O)c(C#N)c1Nc1ccccc1 was read as NadD block -2.0, bovine MsrA act -2.4, rCAG RNA binder -4.2, DSG3 Ab inh 97.5, MsrA inh 5.4* and MsrA inh confirm 2.4.
Screening FC(F)(F)c1cc(Cc2nc3ccccc3n2C(CCc2ccccc2)c2nc3ccccc3[nH]2)cc(C(F)(F)F)c1 (stereo unspecified) returned rCAG RNA binder 4.3 and MsrA inh -0.1.
COc1ccc(C(=O)N[C@H](C(=O)Nc2cccc(S(=O)(=O)N3CCOCC3)c2)C(C)C)cc1 was read as NadD block -4.8, bovine MsrA act -6.2, rCAG RNA binder 2.8, DSG3 Ab inh 105.4, MsrA inh -0.3 and DAGLB inhibitor -2.5.
`O=[N+]([O-])c1ccc2[nH]c(O)c(N=NC3CS(=O)(=O)CC3O)c2c1` (stereo unspecified) gave NadD block 2.1, bovine MsrA act -4.7, rCAG RNA binder 1.4, DSG3 Ab inh 95.5, MsrA inh 5.2*, DAGLB inhibitor 3.1 and MsrA inh confirm 5.0*.
For C[C@@H]1NS(=O)(=O)c2cccc(Cl)c2O[C@@H]1c1ccccc1 the results were rCAG RNA binder 1.4 and MsrA inh -0.2.
Screening CC1(C)CC(N2CCCCC2)=CC(=[N+]2CCCCC2)C1 returned NadD block 7.5, bovine MsrA act -8.2, rCAG RNA binder -6.3, MsrA inh 10.5*, DAGLB inhibitor -0.3 and MsrA inh confirm 8.1*.
O=C(N/N=C/c1ccc2c(c1)OCO2)c1ccc(Br)o1 was read as NadD block 1.5, bovine MsrA act -3.5, rCAG RNA binder 0.5, DSG3 Ab inh 93.1, MsrA inh 7.5*, DAGLB inhibitor -3.7 and MsrA inh confirm 8.3*.
CCCCn1c(N)c(N(CCOC)C(=O)c2ccc(N3CCCC3=O)cc2)c(=O)[nH]c1=O was read as NadD block -4.1, bovine MsrA act -1.1, rCAG RNA binder 1.7, MsrA inh 0.2 and DAGLB inhibitor 1.3.
`Cc1nc(Nc2ccc(Cl)cc2Cl)sc1C(=O)Nc1ccccc1` gave NadD block -3.6, bovine MsrA act -1.9, rCAG RNA binder 3.4, DSG3 Ab inh 103.1, MsrA inh 0.8 and DAGLB inhibitor 1.0.
Screening CCc1nnc(NS(=O)(=O)c2ccc(NS(=O)(=O)c3ccccc3[N+](=O)[O-])cc2)s1 returned NadD block -2.7, bovine MsrA act -1.3, rCAG RNA binder 11.8, DSG3 Ab inh 95.8, MsrA inh -0.6 and DAGLB inhibitor -0.7.
`COC(=O)C1CN(Cc2cn(CCOC(C)=O)nn2)CCS(=O)(=O)N1Cc1ccc(Cl)cc1` (stereo unspecified) gave rCAG RNA binder 2.6.
CCCN1CCCc2cc(CN)ccc21 was read as NadD block -5.1, bovine MsrA act -6.2, rCAG RNA binder -0.5, DSG3 Ab inh 94.0, MsrA inh 16.0*, DAGLB inhibitor -3.8 and MsrA inh confirm -0.7.
`COc1ccc(/C=C/C(=O)c2ccncc2)c2ccccc12` gave NadD block 3.6, bovine MsrA act 0.5, rCAG RNA binder 4.0, DSG3 Ab inh 100.1, MsrA inh 8.3*, DAGLB inhibitor -0.8 and MsrA inh confirm -0.6.
For O=C(c1cccc(S(=O)(=O)Nc2ccccc2Cl)c1)N1CCC1 the results were NadD block -4.7, bovine MsrA act -3.2, rCAG RNA binder -1.2, DSG3 Ab inh 106.2, MsrA inh 0.7 and DAGLB inhibitor 3.1.
COc1cc(NS(=O)(=O)c2ccc(NS(=O)(=O)c3ccc(NC(C)=O)cc3)cc2)nc(OC)n1 was read as NadD block 1.2, bovine MsrA act -2.7, rCAG RNA binder 6.4, DSG3 Ab inh 110.1, MsrA inh -0.8 and DAGLB inhibitor 0.5.
CN1C(=O)c2cc(NC(=O)Nc3ccccc3)ccc2OC[C@H]2O[C@@H](CC(=O)NC3CCC3)CC[C@@H]21 was read as rCAG RNA binder 4.2.
